# Experimental data: PubChem BioAssay (NCATS)
# Records with an inconclusive call do not appear. Where a call stands in place of a potency, no number is given. The source made the active and inactive calls. Calls follow the shape of the dose curve; as a rule, active = well fitted cell-killing curve with a large enough effect; inconclusive = small, poorly fitted or top-dose-only effect, or effect the other way; inactive = flat fitted curve, though single readings scatter.
# System: CASKI
# Assay: Primary qHTS to identify gynecologic anti-cancer compounds using libraries of approved drugs and bioactive compounds (AID 1345084); also: nearly all actives have a fitted effect of over 55% in size
# Settings: Gynecologic cancer cell panel viability, ATPlite luminescence, 48 h; series mostly up to 57.5 µM
# How it was run: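 48 h compound exposure at 37 C, 5% CO2; five-point qHTS. ATPlite luminescence readout of cell ATP.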
SMILES,Potency,"activity change, negative = cytotoxicity"
CC(c1c[nH]c2ccccc12)C(O)C(=O)O (centres undefined),inactive,–
CC(C)C(=O)c1cn(CC(=O)COc2ccc(Oc3ccccc3)cc2)c2ccc(C(=O)O)cc12,inactive,–
CC1=C(C)C(=O)OC(C(C)(O)C2CCC3C4CC=C5CC(OC6OC(COC7OC(CO)C(O)C(O)C7O)C(O)C(O)C6O)CC(O)C5(C)C4CCC32C)C1 (centres undefined),inactive,–
CC(=O)OC[C@@]12[C@H](O)C[C@]3(C)C(=CCC4[C@@]5(C)CC[C@H](O[C@@H]6O[C@H](C(=O)O)[C@@H](O[C@@H]7O[C@H](CO)[C@@H](O)[C@H](O)[C@H]7O)[C@H](O)[C@H]6O[C@@H]6O[C@H](CO)[C@@H](O)[C@H](O)[C@H]6O)[C@](C)(CO)C5CC[C@]43C)[C@@H]1CC(C)(C)[C@@H](OC(C)=O)[C@@H]2O (some centres undefined),–,5.42% [at 11.6 µM] (inactive)
CC12CCC3c4ccc(O)cc4CCC3C1CCC2OC1OC(C(=O)O)C(O)C(O)C1O (centres undefined),inactive,–
COc1ccccc1-n1c(SCC(=O)Nc2nc3ccc(C)cc3s2)nc2c(c1=O)SCC2,inactive,–
CC1(C)CC[C@]2(C(=O)O[C@@H]3O[C@H](CO)[C@@H](O)[C@H](O)[C@H]3O)CC[C@]3(C)C(=CCC4[C@@]5(C)C[C@@H](O)[C@H](O)[C@@](C)(CO)C5CC[C@]43C)C2C1 (some centres undefined),inactive,–
C=CC1(C)C=C2C(=O)CC3C(C)(C)CCCC3(C(=O)O)C2(O)CC1 (centres undefined),inactive,–
O=C(O)c1n[nH]c2c1C[C@H]1C[C@@H]21,inactive,–
COC(=O)C1=COC(O[C@@H]2O[C@H](CO)[C@@H](O)[C@H](O)[C@H]2O)/C(=C\COC(=O)c2ccc(OC3OC(CO)C(O)C(O)C3O)c(OC)c2)C1CC(=O)OCCc1ccc(O)cc1 (some centres undefined),–,3.94% [at 11.6 µM] (inactive)
CC(=O)OC[C@@]12[C@@H](OC(C)=O)C[C@@H](C)[C@](C)([C@@H]3C[C@H]4C=CO[C@H]4O3)[C@H]1CCC[C@]21CO1,inactive,–
C=CC1(C)CC(OC(=O)C(=C)C(O)COC(C)=O)C(C(=C)C(=O)OC)C(O)C1C(=C)CO (centres undefined),inactive,–
CC(=C/C(=O)O)/C=C/[C@]1(O)[C@@]2(C)CO[C@]1(C)C[C@H](O[C@@H]1O[C@H](CO)[C@@H](O)[C@H](O)[C@H]1O)C2,inactive,–
CC1CCC2(C)C(CC(O)C(O)C23CO3)C1(C)CCC1=CC(=O)OC1O (centres undefined),inactive,–
CC1CCC2(NC1)OC1C(=O)C3C4CCC5CC(O[C@@H]6O[C@H](CO)[C@@H](O)[C@H](O)[C@H]6O[C@@H]6O[C@@H](C)[C@H](O)[C@@H](O)[C@H]6O)CCC5(C)C4CCC3(C)C1C2C (some centres undefined),inactive,–
Cc1nn(C)c(COc2ccc(N3CCN(S(=O)(=O)N(C)C)CC3)cc2)c1-c1cccc2c(CCCOc3cccc4ccccc34)c(C(=O)O)n(CCN3CCOCC3)c12,inactive,–
C=C(C)[C@@H](C)[C@H]1O[C@]23C[C@]4(CO2)C(CCC2[C@@]5(C)CC[C@H](O[C@@H]6OC[C@H](O)[C@H](O[C@@H]7O[C@H](CO)[C@@H](O)[C@H](O)[C@H]7O)[C@H]6O[C@@H]6O[C@@H](CO)[C@H](O)[C@H]6O)C(C)(C)C5CC[C@]24C)C3[C@@](C)(O)[C@@H]1OC(C)=O (some centres undefined),–,-5.16% [at 11.6 µM] (inactive)
CCCCN(CCCC)C(=O)CN1C[C@H](c2ccc3c(c2)OCO3)[C@@H](C(=O)O)[C@@H]1c1ccc(OC)cc1,inactive,–
COc1c(C)c(OCC=C(C)C)cc2c1C(=O)NC2=O,inactive,–
COC(=O)C1=CO[C@@H](O[C@@H]2O[C@H](CO)[C@@H](O)[C@H](O)[C@H]2O)[C@@H]2[C@@H](C(=O)OC)[C@@H](O)C(O)[C@H]12 (some centres undefined),inactive,–
C=C(C(=O)O)C1CCC(C)C2CCC(=O)OC2(C)C1 (centres undefined),inactive,–
COc1cc(/C=C/C(=O)O[C@H]2[C@H](OC(=O)/C=C/c3cc(OC)c(O)c(OC)c3)O[C@H](CO[C@@H]3O[C@H](CO)[C@@H](O)[C@H](O)[C@H]3O)[C@@H](O)[C@@H]2O)ccc1O,inactive,–
COc1c(C)c2c(c(O)c1C/C=C(\C)CC/C=C(\C)CCC(=O)O)C(=O)OC2,inactive,–
C=C1[C@H]2CC[C@]3(O)[C@@](CC[C@@H]4[C@](C)(C(=O)O)CCC[C@]43C)(C2)[C@H]1OC(=O)/C(C)=C\C,inactive,–
CC(=O)O[C@H]1[C@H](Oc2ccccc2COC(=O)C2(O)C=CCCC2=O)O[C@H](CO)[C@@H](O)[C@@H]1O (some centres undefined),inactive,–
OCC1=CC[C@@H]2C=CO[C@@H](O[C@@H]3O[C@H](CO)[C@@H](O)[C@H](O)[C@H]3O)[C@H]12,inactive,–
CC[C@H]1OC(=O)C[C@@H](O)[C@H](C)[C@@H](O[C@@H]2O[C@H](C)[C@@H](O)[C@H](N(C)C)[C@H]2O)[C@@H](CCN2C[C@H](C)C[C@H](C)C2)C[C@@H](C)C(=O)/C=C/C(C)=C/[C@@H]1CO[C@@H]1O[C@H](C)[C@@H](O)[C@@H](OC)[C@H]1OC,inactive,–
COc1cc(C2Oc3c(OC)cc(/C=C/C(=O)OC[C@H]4O[C@@H](OC(C)(C)C(=O)O)[C@H](O)[C@@H](O)[C@@H]4O)cc3C2CO)ccc1O (some centres undefined),inactive,–
CC(=O)OCCC(C)CCC1C(C)(O)CCC2C(C)(C)CCCC21C (centres undefined),inactive,–
